# Screening results (PubChem)
# Hits are enriched below; roughly 7.9% of the tested compounds scored in any of these assays.
# FMDV inh = blocks foot and mouth disease virus; FMDV antiviral cell-based qHTS; Potency, µM (top dose mostly 57.9 µM), without a hit: top-dose activity change, negative = inhibition, most hits filed as inhibitors; actives 1.2% (n = 410,000); AID 1159524; calls by dose curve; tested in HEK293T cells; also: read-out not given here; potency is read from the fitted curve at half-maximal effect; nearly all actives have a fitted effect of over 45% in size
# HCMV inh = inhibitors of human cytomegalovirus; activity change, negative = inhibition, % at 57.5 µM; HFF cells, HCMV-luciferase reporter, 72 h; active compounds read low; actives 4.5% (n = 410,000); in the data active = activity change below about -60%; inconclusive = no clear call, values can overlap the other calls; inactive = above about -39%
#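 After 16 h attachment at 37C, HFF cells received test compound and HCMV-luciferase (1 PFU/cell); reporter luminescence read 72 h later, data normalized against buffer-only and known inhibitor Salinomycin.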
# LASV entry inh = Lassa virus entry inhibition. AID 540256. Potency, µM (series often up to 37.9 µM), without a hit: at the top dose activity change, negative = inhibition, actives largely listed as inhibitors. Lassa virus pseudotype entry inhibition, cell reporter. actives 1.2% (n = 300,000); calls by dose curve; tested in HEK293 cells; also: potency is read from the fitted curve at half-maximal effect; nearly all actives have a fitted effect of over 50% in size
# HCV inhibitor = inhibitors of hepatitis C virus infection; Huh7.5.1 HCVcc-Cre infection, luciferase reporter, 44 h; Potency, µM (titrated, usually from 41.8 µM), for inactives: top-dose activity change, negative = inhibition, most hits filed as inhibitors; actives 3.4% (n = 340,000); active = well fitted inhibition curve with a large enough effect; inconclusive = small, poorly fitted or top-dose-only effect, or another doubt; inactive = no such curve, though single readings can be large or run the other way; also: potency is read from the fitted curve at half-maximal effect
#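 Luciferase read-out (15 sec integration) after a 15 min room-temperature substrate step quantifies HCVcc-Cre infection. Cells, 1,000 per well, had compound added 4 h post-plating, then virus at ~0.5 moi, and were cultured 44 h.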
# Marburg entry inh = Marburg virus entry inhibition; Potency, µM (highest dose often 37.8 µM), inactives show top-dose activity change, negative = inhibition, usual class: inhibitors; Marburg virus pseudotyped entry inhibition, cell reporter; actives 1.8% (n = 300,000); calls by dose curve; tested in HEK293 cells; also: potency is read from the fitted curve at half-maximal effect
# * = called active by the depositor; ? = inconclusive; · = no result shown; ! = not active in a repeat; [ ] = another dose, or the depositor's remark. % is scaled to controls: 0 for no effect and ±100 for the full control effect.
SMILES,FMDV inh,HCMV inh,LASV entry inh,HCV inhibitor,Marburg entry inh
COc1cccc(CNC(=O)CCC2CCCN(C(=O)c3cc4ccccc4o3)C2)c1 (configuration not stated),2.3%,10.4,?,?,11.2µM*
COc1cccc(C(=O)Nc2cccc(C(=O)N3CCOCC3)c2)c1,19.3%,-66.4*,1.7%,5.3%,?
Cc1ccc(-n2c(-c3ccco3)nc3c(cnn3-c3ccc(C)cc3)c2=O)cc1,28.2µM*!,-6.1,?,7.8%,?
Cc1nc2ccc(NC(=O)c3nn(CC(C)C)c(=O)c4ccccc34)cc2s1,-12.6%,-62.1*,8.9%,5.6%,17.4%
Cc1cc(C)c2cc(CN(CCN3CCCC3)C(=O)Nc3ccc(F)cc3)c(=O)[nH]c2c1,3.2%,46.5,?,?,3.98µM*
Oc1cccc(/C=N/Nc2cc(N3CCOCC3)nc(N3CCOCC3)n2)c1,-12.7%,18.9,?,?,2.59µM*
COc1ccc(-c2nsc(SCC(=O)NCC3CCCO3)n2)cc1 (configuration not stated),-7.0%,-77.3*,-16.3%[46.1 µM],-24.5%,1.1%[46.1 µM]
Cc1occc1C(=O)NN1C(=O)C2C3CCC(O3)C2C1=O (configuration not stated),-9.3%,13.5,0.0%,30.3%,-2.9%
C[C@]12CCC(=O)C=C1CCC1C2CC[C@@]2(C)C1CC[C@]2(C)O (some centres not stated),-19.9%,-21.5,?,2.4%,?
CN(C)S(=O)(=O)c1cccc(NC(=O)c2sccc2-c2ccccc2)c1,-13.1%,-11.9,-15.1%,-24.8%,?
CCCOC(=O)c1cccc(Nc2nc(-c3cccnc3)nc3ccccc23)c1,25.1µM*,133.5,?,?,10µM*
CCN(CC(=O)NCCc1ccc(S(N)(=O)=O)cc1)Cc1ccccc1,-23.0%,-16.6,-14.8%[46.1 µM],-13.6%,-3.4%[46.1 µM]
Cc1ccc(N(C(=O)CNC(=O)c2ccco2)C(C(=O)NC2CCCC2)c2cccnc2)c(C)c1 (configuration not stated),15.7%,-23.5,?,7.3%,4.7%[46.1 µM]
COc1c(Br)cc(Br)cc1/C=N/NC(=O)c1ccncc1,-22.5%,-25.6,-9.4%,-6.4%,?
COc1ccccc1C(=O)COC(=O)c1cc([N+](=O)[O-])ccc1N1CCOCC1,7.2%,-11.5,-10.2%,?,?
CCC(Sc1nnc2c3ccccc3n(CC)c2n1)C(=O)Nc1ccc(NC(C)=O)cc1 (configuration not stated),-15.5%,-37.4,-17.7%[46.1 µM],·,3.55µM*
N=c1c(C(=O)NCC2CCCO2)cc2c(=O)n3ccccc3nc2n1Cc1ccccc1 (configuration not stated),-11.7%,34.1,·,7.08µM*,·
Cc1ccc(C)c(S(=O)(=O)N2CCC3(CC2)OCCN3S(=O)(=O)c2cccs2)c1,0.1%,-5.8,-25.5%,-13.4%,-10.9%[46.1 µM]
C/C(=N/OCO/N=C(\C)c1ccccc1)c1ccccc1,-7.1%,-36.4,?,11.1%,3.55µM*
CC[C@@H](C)[C@@H](C(=O)N1CCN(C(=O)OC(C)(C)C)CC1)n1cc(CCCCNC(=O)OC(C)(C)C)nn1,12.6µM*,-26.9,·,?,·
COCCSc1ccccc1C(=O)Nc1ccc(Cl)cn1,-22.9%,-68.5*,8.6%,-8.3%,23.6%
O=C(Nc1cccc(C(=O)N2CCN(c3ccc(Cl)cc3)CC2)c1)c1nsc2ccccc12,0.0%,47.1,?,·,·
C(=N\Nc1nc(-c2ccccc2)cs1)/c1cccs1,10.7%,103.1,?,10µM*,?
CC(C)c1ccc(NC(=O)CN2C(=O)COc3ccc(S(=O)(=O)N4CCCCCC4)cc32)cc1,-11.0%,12.4,?,·,·
CCOC(=O)c1c(-c2ccccc2)oc2ccc(OC(C)=O)cc12,·,7.6,?,11.2µM*,-9.1%
SMILES,FMDV inh,HCMV inh,LASV entry inh,HCV inhibitor,Marburg entry inh
COc1ccc(-n2cnc3c(sc4nc(N5CCOCC5)c5c(c43)CCCC5)c2=O)cc1,?,57.8,?,-11.9%,-24.7%
C#CCn1c(C2CC(=O)N(c3ccc(OC)cc3)C2)nc2ccccc21 (configuration not stated),3.3%,-12.5,1.4%[46.1 µM],·,?
Oc1ccc2ccccc2c1C=Nc1ccccc1-c1nc2ccccc2[nH]1,6.4%,10.6,?,11.2µM*,?
O=[N+]([O-])c1ccc(-[n+]2ccc3ccccc3c2)c([N+](=O)[O-])c1,28.2µM*,13.2,·,?,·
CN(C)C(=O)[C@@H]1C[C@@H](Sc2nc3ccccc3[nH]2)CN1Cc1ccnc2ccccc12,11.0%,·,·,·,·
Clc1ccc(-c2n[nH]c3c2CCC3)cc1Cl,16.2%,-30.1,?,-16.5%,-17.3%
